# Measurements as given in PubChem BioAssay (Tox21).
# Where “and” joins values, the source holds several entries; their conditions need not be identical. Identical values can stand only once. Records with an inconclusive call do not appear. A number with no mark means an inactive call. Calls of active or inactive are those of the source. The call rests on the fitted dose curve.
# Assay: qHTS assay to identify small molecule antagonists of the estrogen receptor alpha (ER-alpha) signaling pathway - cell viability counter screen (AID 743074);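 further: HEK293 cells carrying ER-alpha-UAS-bla reporter stimulated with 17beta-estradiol; nearly all actives have a fitted effect of over 45% in size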
# Settings: ERalpha-bla HEK293 viability, CellTiter-Glo luminescence, 18 h; series mostly up to 69.4 µM; activity, negative = cytotoxicity: at the top concentration
# On the % scale 0 is the no-effect control and ±100 the full control effect; potency means the concentration at half of the fitted maximal effect.
Structure (SMILES),"activity, negative = cytotoxicity",Potency
OC[C@H]1O[C@H](O[C@H]2O[C@H](CO)[C@@H](O)[C@H](O)[C@H]2O)[C@H](O)[C@@H](O)[C@@H]1O,10.5% [at 79.1 µM],–
CN1CCN2c3ccccc3Cc3ccccc3C2C1 (centres undefined),–,23.9 µM (active)
C/C=C/C=C/COC(=O)C(C)C,-5.95%,–
O=C1CCc2ccc(OCCCCN3CCN(c4cccc(Cl)c4Cl)CC3)cc2N1,–,23.9 µM (active)
CN(C)Cc1cc(C(C)(C)C)c(O)c(C(C)(C)C)c1,-10.8%,–
Cc1cc(C(C)(C)C)cc(C)c1CC1=NCCN1,-2.67% [at 32.6 µM],–
CN1CCC[C@@H]1CCO[C@](C)(c1ccccc1)c1ccc(Cl)cc1,-18.1%,–
Cc1cc(C)c(/C=C2\C(=O)Nc3ccccc32)[nH]1,-25.9%,–
Cc1ccc(N/N=c2\c(=O)cc/c(=N\Nc3ccc(S(=O)(=O)O)cc3)c2=O)c(C)c1,-8.19%,–
Nc1ccc(NCCO)c([N+](=O)[O-])c1,20.8%,–
O=C(c1ccc(O)c(O)c1)c1ccc(O)cc1O,-19.4%,–
CCOc1ccc2ccccc2c1C(=O)N[C@@H]1C(=O)N2[C@@H]1SC(C)(C)[C@@H]2C(=O)O,7.89% [at 32.6 µM],–
CCCCCCCCCCCCCCCC[N+](C)(C)CC,–,19 µM (active) and 55.1 µM (active)
CN1CCCCC1CCN1c2ccccc2Sc2ccc(S(C)=O)cc21 (centres undefined),–,inactive
CCC(=O)C(=O)CC,21.7% [at 79.1 µM],–
Nc1cc(Cl)c(O)c(Cl)c1,-9.34%,–
O=S(=O)(O)c1ccc(N=Nc2c(O)ccc3ccccc23)cc1,-27.2%,–
O=c1c(O)c(-c2ccc(O)cc2O)oc2cc(O)cc(O)c12,-6.59%,–
COCCOc1cc2cc(C(=O)NC3CCN(C(C)C)CC3)n(CC(=O)Nc3ccc(Cl)cn3)c2cn1,-20.1%,–
